“And” between values parts separate entries of the source, which are not always exact repeats. Equal entries are not always repeated. Results filed as inconclusive are left out. Where a call stands in place of a potency, no number is given. Where a structure was tested more than once in an assay, its records may differ in their call. The source made the active and inactive calls. Calls follow the shape of the full dose curve.
Columns and labels:
[1] = target: Acetylcholinesterase (Homo sapiens) (UniProt P22303); test: Acetylcholinesterase (AChE) small molecule antagonists: colormetric cell-based qHTS assay (AID 1347395); also: nearly all actives have a fitted effect of over 30% in size; also: potency is read from the fitted curve at half-maximal effect
Acetylcholinesterase (Homo sapiens), sequence (P22303 whole entry, looked up): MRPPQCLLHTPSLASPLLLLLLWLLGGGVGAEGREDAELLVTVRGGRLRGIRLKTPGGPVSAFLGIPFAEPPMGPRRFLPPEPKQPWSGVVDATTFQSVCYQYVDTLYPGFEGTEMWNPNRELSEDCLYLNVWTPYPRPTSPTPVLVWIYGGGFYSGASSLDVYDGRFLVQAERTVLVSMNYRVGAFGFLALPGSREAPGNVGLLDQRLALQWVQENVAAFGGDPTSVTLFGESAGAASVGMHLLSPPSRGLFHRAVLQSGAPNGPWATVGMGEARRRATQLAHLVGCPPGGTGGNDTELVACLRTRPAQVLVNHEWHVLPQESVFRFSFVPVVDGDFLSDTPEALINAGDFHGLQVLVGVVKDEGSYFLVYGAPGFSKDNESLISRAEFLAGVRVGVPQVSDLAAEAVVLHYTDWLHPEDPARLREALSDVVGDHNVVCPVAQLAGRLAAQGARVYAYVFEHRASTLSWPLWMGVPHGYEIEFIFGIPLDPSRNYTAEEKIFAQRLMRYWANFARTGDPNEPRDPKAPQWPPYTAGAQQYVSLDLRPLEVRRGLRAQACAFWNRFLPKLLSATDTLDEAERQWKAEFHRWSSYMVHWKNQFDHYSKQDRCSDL
Procedure, shortened: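 Quantitative HTS in attached SH-SY5Y cells: 30 min compound exposure, then 90 min with acetylthiocholine and DTNB at 37 C; colour from thiocholine reports AChE activity.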

[2] = target: Acetylcholinesterase (Homo sapiens) (UniProt P22303); test: Acetylcholinesterase (AChE) small molecule antagonists: enzyme-based qHTS assay (AID 1347397); conditions: Potency: AChE enzyme activity inhibition; outcome: AChE enzyme activity inhibition; also: nearly all actives have a fitted effect of over 55% in size
Procedure, shortened: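 First, recombinant human AChE (50 mU/mL as dispensed) received test compound or DMSO. Second, plates stood 30 min at room temperature. Third, DTNB and acetylthiocholine were added, followed by 10 min at room temperature and colorimetric detection.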

[3] = target: Acetylcholinesterase (Homo sapiens) (UniProt P22303); test: Acetylcholinesterase (AChE) small molecule antagonists: fluorescence cell-based qHTS assay (AID 1347398); conditions: Potency: AChE activity; outcome: AChE activity; also: nearly all actives have a fitted effect of over 50% in size
Procedure, shortened: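 Homogeneous quantitative HTS format. SH-SY5Y cells seeded at 2,000 per well settle overnight at 37 C. Compound pretreatment runs 30 min (37 C, 5% CO2); substrate/probe mix then reacts 40 min at RT before reading 490/520 nm.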

[4] = target: Acetylcholinesterase (Homo sapiens) (UniProt P22303); test: Acetylcholinesterase (AChE) small molecule antagonists: enzyme-based qHTS assay with human liver microsomes (AID 1347399); conditions: Potency: qHTS inhibition; outcome: qHTS inhibition; also: nearly all actives have a fitted effect of over 60% in size
Procedure, shortened: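 Recombinant human AChE (50 mU/mL in the enzyme mix) and human liver microsomes (0.25 mg/mL final) were preincubated with compound and NADPH (0.25 mg/mL final) for 30 min at 37 C. Acetylthiocholine/DTNB was then added; thiocholine was read colorimetrically after 10 min at room temperature.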

| Structure (SMILES) | Potency [1] | Potency [2] | Potency [3] | Potency [4] | outcome [1] | outcome [2] | outcome [3] | outcome [4] |
| --- | --- | --- | --- | --- | --- | --- | --- | --- |
| CC(C)(C)[C@@H](O)[C@@H](Cc1ccc(Cl)cc1)n1cncn1 | inactive and 71 µM (active) | inactive | inactive | inactive |  |  |  |  |
| C[C@]12CC[C@@H]3c4ccc(O)cc4CC[C@H]3[C@@H]1C[C@@H](O)[C@@H]2O | inactive | inactive | inactive | inactive |  |  |  |  |
| Nc1ccc(N=Nc2ccccc2)c(N)n1 | inactive | inactive | inactive | inactive |  |  |  |  |
| O=S(=O)(O)c1ccc2cc(O)ccc2c1 | inactive | inactive | inactive | inactive |  |  |  |  |
| CC(=O)Nc1ccc(C)c(Cl)c1 | inactive | inactive | inactive | inactive |  |  |  |  |
| CCN(CC)c1ccc(C(=O)c2ccccc2C(=O)O)c(O)c1 | inactive | inactive | inactive | inactive |  |  |  |  |
| OCCOc1cccc(OCCO)c1 | inactive | inactive | inactive | inactive |  |  |  |  |
| Cc1cc(C(C)(C)C)c(O)c(C)c1CC1=NCCN1 | inactive | inactive | inactive | inactive |  |  |  |  |
| CCCc1ccc(O)cc1 | inactive | inactive | inactive | inactive |  |  |  |  |
| O=[N+]([O-])c1ccccc1CCO | inactive | inactive | inactive | inactive |  |  |  |  |
| Cc1ncc[nH]1 | inactive | inactive | inactive | inactive |  |  |  |  |
| NCC1CCC(C(=O)Oc2ccc(CCC(=O)O)cc2)CC1 (stereo not given) | inactive | inactive | inactive | inactive |  |  |  |  |
| Nc1ccc(S(=O)(=O)c2ccc(N)cc2)cc1 | inactive | inactive | inactive | inactive |  |  |  |  |
| CCCCc1nc2cccnc2n1Cc1ccc(-c2ccccc2-c2nnn[nH]2)cc1 | inactive | inactive | inactive | inactive |  |  |  |  |
| COC1CCC=CO1 (stereo not given) | inactive | inactive | inactive | inactive |  |  |  |  |
| Cc1c[nH]c(=O)[nH]c1=O | inactive | inactive | inactive | inactive |  |  |  |  |
| OCCCCCO | inactive | inactive | inactive | inactive |  |  |  |  |
| Nc1nc2ccc([N+](=O)[O-])cc2s1 | inactive | inactive | inactive | inactive |  |  |  |  |
| CC(C)OC(=O)OCOP(=O)(CO[C@H](C)Cn1cnc2c(N)ncnc21)OCOC(=O)OC(C)C | inactive | inactive | inactive | inactive |  |  |  |  |
| CN(C)CCC(c1ccccc1)c1ccccn1 (stereo not given) | inactive | inactive | inactive | inactive |  |  |  |  |

| Structure (SMILES) | Potency [1] | Potency [2] | Potency [3] | Potency [4] | outcome [1] | outcome [2] | outcome [3] | outcome [4] |
| --- | --- | --- | --- | --- | --- | --- | --- | --- |
| CCCCOCCOC(=O)c1ccccc1C(=O)OCCOCCCC | inactive | inactive | inactive | inactive |  |  |  |  |
| Nc1cccc(O)c1 | inactive | inactive | inactive | inactive |  |  |  |  |
| O=c1[nH]cnc2[nH]ncc12 | inactive | inactive | inactive | inactive |  |  |  |  |
| CC(=O)N(O)CCCCCNC(=O)CCC(=O)N(O)CCCCCNC(=O)CCC(=O)N(O)CCCCCN |  |  |  |  | inactive | inactive | inactive | inactive |
| CCCCCOC(=O)CCC | inactive | inactive | inactive | inactive |  |  |  |  |
| CCO[Si](CCC#N)(OCC)OCC | inactive | inactive | inactive | inactive |  |  |  |  |
| C[C@H]1[C@@H](c2ccccc2)NC(=O)N1C | inactive | inactive | inactive | inactive |  |  |  |  |
| Oc1ccc(N=Nc2ccccc2)cc1 | inactive | inactive | inactive | inactive |  |  |  |  |
| C=C(C)C(=O)OCCCCCCCCCCCC | inactive | inactive | inactive | inactive |  |  |  |  |
| CN(C)c1ccc(C2(c3ccc(N(C)C)cc3)OC(=O)c3cc(N(C)C)ccc32)cc1 | inactive | inactive | inactive | inactive |  |  |  |  |
| CCCC(C)C | inactive | inactive | inactive | inactive |  |  |  |  |
| COS(=O)(=O)O | inactive | inactive | inactive | inactive |  |  |  |  |
| CCCCCCCCCCl | inactive | inactive | inactive | inactive |  |  |  |  |
| O=C(O)CC(=O)C(=O)O | inactive | inactive | inactive | inactive |  |  |  |  |
| Cc1ccc(C)c(O)c1 | inactive | inactive | inactive | inactive |  |  |  |  |
| COc1ccc(C(=O)c2ccc(C)cc2)c(O)c1 | inactive | inactive | inactive | inactive |  |  |  |  |
| Clc1ccccc1C(c1ccccc1)(c1ccccc1)n1ccnc1 | inactive | inactive | inactive | inactive |  |  |  |  |
| CCCCCCCCCCCCCCC(=O)NC(CO)CCCCCCCCCCCCCC (stereo not given) | inactive | inactive | inactive | inactive |  |  |  |  |
| OC[C@H]1O[C@@H](n2cnc3c(=S)nc[nH]c32)[C@H](O)[C@@H]1O | inactive | inactive | inactive | inactive |  |  |  |  |
| O=C(O)c1ccccc1C(c1ccc(O)cc1)c1ccc(O)cc1 | inactive | inactive | inactive | inactive |  |  |  |  |

| Structure (SMILES) | Potency [1] | Potency [2] | Potency [3] | Potency [4] | outcome [1] | outcome [2] | outcome [3] | outcome [4] |
| --- | --- | --- | --- | --- | --- | --- | --- | --- |
| C#CCN(C)CCCOc1ccc(Cl)cc1Cl | inactive | inactive | inactive | inactive |  |  |  |  |
| CCCCN(CCCC)CCCCCCN(CCCC)CCCC | inactive | inactive | inactive | inactive |  |  |  |  |
| COc1ccc(CCO)cc1 | inactive | inactive | inactive | inactive |  |  |  |  |
| CO[C@]1(NC(=O)CSC(F)F)C(=O)N2C(C(=O)O)=C(CSc3nnnn3CCO)CO[C@H]21 | inactive | inactive | inactive | inactive |  |  |  |  |
| CCCCC(CC)COCC1CO1 (stereo not given) | inactive | inactive | inactive | inactive |  |  |  |  |
| C=CCNC(N)=S | inactive | inactive | inactive | inactive |  |  |  |  |
| CC(=O)OCC(=O)[C@@]12N=C(C)O[C@@H]1C[C@H]1[C@@H]3CCC4=CC(=O)C=C[C@]4(C)[C@H]3[C@@H](O)C[C@@]12C | inactive | inactive | inactive | inactive |  |  |  |  |
| Nc1nc(=S)c2[nH]cnc2[nH]1 | 21.9 µM (active) and inactive | inactive | inactive | inactive |  |  |  |  |
| CO[C@@H]1[C@H](OC(=O)/C=C/C=C/C=C/C=C/C(=O)O)CC[C@]2(CO2)[C@H]1[C@@]1(C)O[C@@H]1CC=C(C)C | inactive | inactive | inactive | inactive |  |  |  |  |
| CC1=CC(C)C(C=O)CC1 (stereo not given) | inactive | inactive | inactive | inactive |  |  |  |  |
| NC(=O)NC(=O)Cc1ccccc1 | inactive | inactive | inactive | inactive |  |  |  |  |
| O=C(/C=C/c1ccc(O)c(O)c1)O[C@@H](C(=O)O)[C@@H](OC(=O)/C=C/c1ccc(O)c(O)c1)C(=O)O | inactive | inactive | inactive | inactive |  |  |  |  |
| CCC1(c2ccccc2)C(=O)NCNC1=O | inactive | inactive | inactive | inactive |  |  |  |  |
| CN(C)N=Nc1ccccc1 | inactive | inactive | inactive | inactive |  |  |  |  |
| CC(COc1ccc(C(C)(C)C)cc1)OS(=O)OCCCl (stereo not given) | inactive | inactive | inactive | inactive |  |  |  |  |
| COc1cc(C=O)ccc1O | inactive | inactive | inactive | inactive |  |  |  |  |
| CC(=O)OC/C=C(\C)CC/C=C(\C)CCC=C(C)C | inactive | inactive | inactive | inactive |  |  |  |  |
| O=C(O)CNC(=O)c1ccccc1 | inactive | inactive | inactive | inactive |  |  |  |  |
| CC(=O)OC(C)(C)C | inactive | inactive | inactive | inactive |  |  |  |  |
| NNCCc1ccccc1 | inactive | inactive | inactive | inactive |  |  |  |  |
